Activity calls are given as the source filed them.
assay: basal 3T3-L1 adipocyte mitochondrial potential changes, profiling panel, cell-based, JC-1 fluorescence, 3T3-L1 adipocytes, 24 h, 100 nL compound (AID 1168); details: JC-1 mitochondrial fluorescence, higher = more signal, called active from +8 up or from −8 down; further: test concentration not given here

z-score, inactive:
COCC(=C=CC[C@@H](O)c1cccc(OCCO)c1)C[C@@H](O)c1ccccn1 0.613, C[C@@]1([C@@H](NC(=O)c2ccc(-c3ccccc3)cc2)c2ccc(Cl)cc2)C[C@H]1C1CCCCC1 -1.07, CCc1cccc(NC(=O)O[C@H]2[C@H](OC(=O)Nc3ccccc3-c3ccccc3)[C@@H](OC(=O)Nc3ccccc3-c3ccccc3)[C@@H](OC)O[C@@H]2CO)c1 1.66, C=C[C@H](CO[Si](CC)(CC)CC)N(Cc1ccc(OC(C)=O)c(OC)c1)S(=O)(=O)c1ccc(Br)cc1 1.07, C[C@H]1NC(=O)[C@@]23C(=O)N[C@@H](Cc4ccccc4)C2[C@H](C)[C@@]2(C)O[C@H]2C3/C=C/C/C=C\CNC(=O)[C@@H]2CCCN2C1=O (stereo not given in full) 0.0802, CCS[C@H]1[C@@H](C(=O)O)[C@H](c2ccc(C)cc2)N(S(=O)(=O)c2ccc(C)cc2)[C@@H]1CC 0.337, COCCOC(=O)N1C(=O)[C@@]2(c3ccccc31)[C@H](C(=O)N1CCc3cc(OC)c(OC)cc3C1)[C@H]1C(=O)O[C@H](c3ccccc3)[C@H](c3ccccc3)N1[C@@H]2c1ccc(OCCO)cc1 0.139, [N-]=[N+]=Nc1ccccc1[C@H]1OC(c2ccc(OCCCO)cc2)=N[C@@]1(CCS(=O)(=O)c1ccccc1)C(=O)NCC(O)CO (stereo not given in full) -0.22, [N-]=[N+]=NCc1ccccc1[C@@H]1OC(c2ccc(OCCCO)cc2)=N[C@]1(Cc1ccccc1)C(N)=O -0.534, C=C(CCCC)C(=O)CC[C@@H](OC(=O)c1ccccc1-c1ccccc1C(=O)O)c1ccc(OCCO)cc1 -1.03, O=C(CS)NCCCCCCNC(=O)[C@@H]1C[C@@H]2C(=O)N[C@@H](Cc3ccccc3)C(=O)N2[C@@H]1c1cccc(OCCO)c1 0.476, CC(C)C(O)C1C=CC2C(=O)N(c3ccccc3)C(=O)C2N1Nc1ccc([N+](=O)[O-])cc1 (stereo not given) -1.37, CC(C)N1C(=O)[C@@]2(Cc3ccccc31)c1ccccc1C(=O)N(Cc1ccccc1Cl)[C@H]2c1ccc(CO)cc1 0.111, C=CCC(OC(C)=O)[C@@H]1[C@@H](N(Cc2cc3ccccc3o2)C(=O)c2cccc3ccccc23)c2cc(OCCCO)ccc2N1C(=O)c1ccc(-c2ccccc2)cc1 (stereo not given in full) 0.0822, C=CCC(OC(C)=O)[C@@H]1[C@@H](N(Cc2ccc(-c3ccccc3)cc2)C(=O)Cc2ccc(OC)cc2)c2cc(OCCCO)ccc2N1C(=O)Cc1ccc2ccccc2c1 (stereo not given in full) -1.73, Cc1ccc(S[C@]2(C(=O)O)CC(=O)N(C(C)C)[C@@H]2c2ccc(CO)cc2I)cc1 -0.386, O=C1O[C@@H](c2ccccc2)[C@@H](c2ccccc2)N2[C@@H](c3ccccc3OCCO)[C@]3(C(=O)Nc4ccc(C#CC5=CCCCC5)cc43)[C@@H](C(=O)N3CCCCCCC3)[C@H]12 -1.85, O=C1OCCC/C=C\[C@H]2OC34C=CCN(Cc5ccccc5)C(=O)[C@H]3N(CCCO)C(=O)[C@@H]4C12 (stereo not given in full) 0.478, COC(=O)[C@@]1(Cc2ccc(OC)cc2)[C@H]2c3cc(C(=O)N(C)C)n(Cc4ccc(S(C)(=O)=O)cc4)c3C[C@H]2CN1C(=O)c1ccccc1 -0.572, CC(C)C[C@@H]1NC(=O)[C@H](C(C)C)NC(=O)[C@@]23C(=O)N[C@@H](Cc4ccccc4)C2[C@H](C)[C@@]2(C)O[C@H]2C3/C=C/CC/C=C/CNC1=O (stereo not given in full) -0.321, COCCOC(=O)N1C(=O)[C@@]2(c3ccccc31)[C@H](c1ccc(O)cc1)N1[C@H](c3ccccc3)[C@H](c3ccccc3)OC(=O)[C@H]1[C@@H]2C(=O)Nc1nc2ccccc2s1 -1.17, CC(C)OC(=O)C=C1C[C@@H](c2ccccn2)O[C@@H](c2ccccn2)O1 -0.341, COC(=O)[C@@]1(Cc2ccc(F)cc2)[C@H]2c3cc(C(=O)N(C)C)n(Cc4ccc(Cl)c(C(F)(F)F)c4)c3C[C@H]2CN1C(=O)c1ccccc1 -1.47, CC(C)(C)OC(=O)CC[C@]1(C(=O)N2CCOCC2)N=C(c2ccc(OCCCO)cc2)O[C@H]1c1ccccc1N=[N+]=[N-] 3.46, C=C(C(=O)CC[C@@H](OC(=O)c1cccnc1)c1ccccc1OCCO)C(C)C 0.208, NCCCCCCNC(=O)[C@@H]1C[C@@H]2C(=O)NCC(=O)N2[C@@H]1c1ccc(O)cc1 0.172, CCCCCCc1nc(-c2cc(C)c(OC)c(C)c2)cc2c1[Si](C(C)C)(C(C)C)OC2 -0.385, C=CCOC(=O)[C@@H]1[C@H]2C(=O)O[C@H](c3ccccc3)[C@H](c3ccccc3)N2[C@H](c2ccc(OCCOC(=O)[C@H]3C[C@H]4C(=O)N5CCC[C@H]5C(=O)N4[C@H]3c3ccc(O)cc3)cc2)[C@@]12C(=O)Nc1ccc(I)cc12 1.24, O=C(N1CCCCC1)[C@]1(Cc2ccccc2)N=C(c2ccc(OCCCO)cc2)O[C@@H]1c1ccccc1 -0.515, CCOC(=O)[C@H]1C/C=C/C[C@H](C(=O)OCC)C(=O)O[C@H]2[C@@H](OC)O[C@H](CO)[C@@H](OC(=O)c3c(OC)cccc3OC)[C@@H]2OC1=O 0.154, C=C(CCCC)/C(=C/C[C@H](OC(=O)c1ccncc1)c1ccccc1OCCO)c1cnc2ccccc2c1 -0.424, CCN(CC)c1ccc(N2CC=CC34O[C@@H]5C=CCCOC(=O)C5[C@H]3C(=O)N(CCCCCCO)[C@@H]4C2=O)cc1 (stereo not given in full) -0.641, COC(=O)[C@@]1(Cc2ccc(OC)cc2)[C@H]2c3cc(C(=O)N4CCCC4)n(CCN4CNCC4=O)c3C[C@H]2CN1C(=O)c1ccccc1 -0.514, CCC(CC)C(O)C1C=CC2C(=O)NC(=O)C2N1Nc1ccccn1 (stereo not given) -0.414, O=C(CS)NCCCCCCNC(=O)[C@@H]1C[C@@H]2C(=O)NCC(=O)N2[C@@H]1c1cccc(OCCO)c1 0.475

Reference: PubChem BioAssay
